In PubChem BioAssay AID528 (NMMLSC, 2006):
Among all 24,000 compounds or so, fewer than 10 were called active. Inconclusive results (about 9%) are left out. Not all results are given here. Values without a mark were called inactive.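 The calls were made as follows: active = fluorescent ligand binding to cells raised by more than 40% of the manganese-induced maximum; inconclusive = compound's own fluorescence above 85% of the ligand control signal; inactive = the rest.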

Each compound was assayed against Integrin alpha-4 (Homo sapiens) (UniProt P13612) (assay: enhancers of LDV-FITC binding to VLA-4 integrin, primary screen, Jurkat cells, flow cytometry (AID 528;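 also: 0% = ligand binding without compound and 100% = manganese-stimulated maximal binding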)). Settings: stronger effect = higher value, screened at 10 µM (by protocol).
Integrin alpha-4 (Homo sapiens), sequence (P13612 whole entry, looked up): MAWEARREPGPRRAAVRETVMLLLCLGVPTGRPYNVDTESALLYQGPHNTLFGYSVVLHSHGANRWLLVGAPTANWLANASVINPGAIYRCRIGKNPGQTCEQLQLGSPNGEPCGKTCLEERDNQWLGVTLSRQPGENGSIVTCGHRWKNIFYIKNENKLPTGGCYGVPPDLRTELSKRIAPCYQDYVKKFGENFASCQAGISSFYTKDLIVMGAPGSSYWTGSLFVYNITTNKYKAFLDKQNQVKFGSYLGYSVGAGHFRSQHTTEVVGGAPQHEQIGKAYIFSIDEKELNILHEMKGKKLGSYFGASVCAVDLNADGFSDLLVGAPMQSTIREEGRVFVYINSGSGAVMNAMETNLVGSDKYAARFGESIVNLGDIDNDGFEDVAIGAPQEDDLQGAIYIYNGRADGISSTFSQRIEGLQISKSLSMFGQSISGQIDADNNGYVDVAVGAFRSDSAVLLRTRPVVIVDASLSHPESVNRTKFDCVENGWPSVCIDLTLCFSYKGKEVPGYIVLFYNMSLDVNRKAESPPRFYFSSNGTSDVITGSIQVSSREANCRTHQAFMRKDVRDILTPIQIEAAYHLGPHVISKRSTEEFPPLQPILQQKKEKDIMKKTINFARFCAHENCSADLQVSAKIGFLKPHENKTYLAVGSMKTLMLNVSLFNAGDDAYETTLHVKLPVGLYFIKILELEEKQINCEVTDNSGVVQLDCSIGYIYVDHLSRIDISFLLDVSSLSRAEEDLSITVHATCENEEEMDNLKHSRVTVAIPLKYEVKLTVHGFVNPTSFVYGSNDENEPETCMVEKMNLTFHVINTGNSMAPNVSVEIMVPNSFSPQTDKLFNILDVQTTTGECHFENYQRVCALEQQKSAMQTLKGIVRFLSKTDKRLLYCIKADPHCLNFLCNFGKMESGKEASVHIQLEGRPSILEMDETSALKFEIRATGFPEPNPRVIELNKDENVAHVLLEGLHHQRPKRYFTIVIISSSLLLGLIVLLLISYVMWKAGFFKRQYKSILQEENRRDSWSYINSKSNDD

SMILES | activation
COC(=O)c1ccc(CN(c2ccccc2OC)S(=O)(=O)c2cccs2)o1 | -2%
O=C(CCS(=O)(=O)Cc1ccccc1F)NCCCN1CCCCC1 | -2%
COc1ccc(CN2C(=O)CN=C2Nc2ccc(C)cc2C)cc1 | 6%
COc1cccc(N2C(=O)CC(N3CCN(S(=O)(=O)c4ccccc4)CC3)C2=O)c1 (stereo not given) | -2%
CN(CCCNC(=O)CN1C(=O)CC(C)(C)S(=O)(=O)c2ccccc21)C1CCCCC1 | 6%
Cc1ccc(NC(=O)CCNS(=O)(=O)c2ccc3c(c2)oc(=O)n3C)cc1C | 9%
O=C(COC(=O)c1ccccc1C(=O)c1ccccc1)c1ccco1 | 2.5%
CNC(=O)Nc1cc(C(C)(C)C)no1 | -2%
Cc1cc(=O)n2nc(N3CCCC(C(=O)NCCC4=CCCCC4)C3)sc2n1 (stereo not given) | -3%
CC(c1cccnc1)N(CCN(C)C)C(=O)Nc1ccc(Cl)c(Cl)c1 (stereo not given) | -2%
CSc1sc(C)cc1C1C(C#N)=C(N)N(c2cccnc2)C2=C1C(=O)CCC2 (stereo not given) | 0%
COc1ccc(C2C3=C(OC(C)=O)c4ccccc4C3=Nc3c2c(=O)n(C)c(=O)n3C)cc1 (stereo not given) | -0.5%
COCCNC(=O)CN1C(=O)CSc2ncccc21 | 2.7%
CC(=O)Nc1ccc(S(=O)(=O)N2CCC(N(C)CCC(C)C)CC2)cc1 | 4%
CCOC(=O)N1CCC(NC(=O)COc2cc(=O)n(C)c3ccccc23)CC1 | -3%
O=C(O)CCN1C(=O)CC2(CCCCC2)C1=O | -1%
c1cc(-c2nn[nH]n2)ccc1CN1CCCCC1 | 1%
O=C(O)CSCNC(=O)CC12CC3CC(CC(C3)C1)C2 | 13%
CCC(C)NC(=O)C1CCC(=O)N1Cc1ccc(C)cc1 (stereo not given) | 4%
O=c1c(-c2ccccc2)coc2c(CN3CCOCC3)c(O)ccc12 | 9.5%
Cc1noc(C)c1S(=O)(=O)N(CC(=O)NCc1ccc(Cl)cc1)c1ccc2c(c1)OCO2 | 3%
CC(C)C(=O)Nc1c(C(=O)c2ccc(F)cc2)oc2ccccc12 | -2%
O=C(CCCCn1c(=O)[nH]c2ccccc2c1=O)NCc1ccc2c(c1)OCO2 | 10%
CCCC(=O)NC(C)C(c1cccs1)N1CCN(c2ccccc2)CC1 (stereo not given) | -2%
Cn1cccc1C1(C(F)(F)F)NCCNC1=O (stereo not given) | 1%

SMILES | activation
Cc1ccccc1CSc1nnc(Cn2c(=O)sc3ccccc32)n1C | 4%
Nc1nonc1C(=O)NCCc1ccccc1 | 6%
CCOc1ccc(-c2nnc3ccc(SC)nn23)cc1 | 4%
CCOc1ccc(-n2c(SC(C)C(=O)OC)nc3c(c2=O)SCC3)cc1 (stereo not given) | 0%
O=C(NCc1ccco1)C1CCCN(S(=O)(=O)c2cnc[nH]2)C1 (stereo not given) | -5%
O=C(Nc1nsc(-c2ccccc2)n1)c1ccncc1 | 4%
COc1nc(Oc2ccc(=O)n(C)n2)nc(N(C)C)n1 | 4%
C=CCOc1ccc(C2/C(=C(\O)c3c(C)[nH]c(C(=O)OC)c3C)C(=O)C(=O)N2CCN(C)C)cc1 (stereo not given) | -6%
CCOC(=O)C1CCN(C(=O)c2oc3ccc(S(=O)(=O)N4CCCCCC4)cc3c2C)CC1 | -3%
O=C(O)c1ccc(NC(=O)c2cccs2)cc1 | -2.5%
CCC1Oc2ccc(Cl)cc2N(CC(=O)O)C1=O (stereo not given) | 2%
CCOC(=O)CSc1nnc(NC(=O)c2cccc(S(=O)(=O)N3CCCCC3)c2)s1 | 0.5%
CCC(=O)c1ccc(OCC(O)CN2C(=O)NC(C)(C)C2=O)cc1 (stereo not given) | -4%
Cc1ccc(-c2cc(C(F)(F)F)n3nc(C(=O)N4CCCC4)cc3n2)cc1 | -1%
Cc1ccc(CNC(=O)CN2CCN(Cc3ccc(Cl)cc3)C2=O)cc1 | -2%
CCn1c(SCC(=O)Nc2ccc3c(c2)OCCO3)nc2c(c1=O)SC(C)C2 (stereo not given) | -4%
CS(=O)(=O)NCc1ccc(C(=O)NCc2ccccc2)cc1 | 1%
CCCC(=O)Nc1nnc(CC(=O)OCC)s1 | -0.5%
O=C(CC1Oc2ccccc2NC1=O)NCCCN1CCN(Cc2ccccc2)CC1 (stereo not given) | -1%
CCC1CCCCN1CCNS(=O)(=O)c1ccc2c(c1)CCN2C(C)=O (stereo not given) | -4%
Cc1oc(-c2cccc(Cl)c2)[n+]([O-])c1C | 8%
CCOC(=O)CN1C(=O)C(O)(CC(=O)c2ccccn2)c2ccccc21 (stereo not given) | 4%
CCOc1ccc(S(=O)(=O)n2ccnc2)c2ccccc12 | 1%
Cn1c(=O)c2c(nc(N3CCCCCC3)n2CC(=O)c2ccc(Br)cc2)n(C)c1=O | -1%
CCOc1ccc(OCC)c(NC(=O)C(NS(=O)(=O)c2ccc3c(c2)oc(=O)n3C)C(C)C)c1 (stereo not given) | -2%

SMILES | activation
Cn1cccc1Cc1nnc(SCC(=O)NCc2ccc3c(c2)OCO3)n1CCc1ccccc1 | -4%
Cn1c(=O)[nH]c(=O)c2c1nc(CN(Cc1ccccc1)Cc1ccccc1)n2CCN1CCOCC1 | -6%
C=CCn1c(=N)n(CC(O)COc2ccc(OC)cc2)c2ccccc21 (stereo not given) | 0%
CCOc1cc(C(=O)Nc2ncccn2)cc(OCC)c1OCC | 11.5%
Cc1nnc(C)n1/N=C/c1ccc(C(C)C)cc1 | -4%
N#CCCN1CCN(S(=O)(=O)c2ccc(S(=O)(=O)NC3CC3)cc2)CC1 | 1%
Cc1nnc(NC(=O)CCC(=O)N2CCC(C)CC2)s1 | -0.5%
O=C(CCn1c(=S)[nH]c2ccccc2c1=O)NCCCN1CCCC1=O | 5%
CC(=O)c1c(N)n(C)c(=O)n(C)c1=O | 9%
CCCn1nnc2sc3c(c2c1=O)CCC(C)C3 (stereo not given) | 4%
CC1CCCN(C(=O)c2ccc3c(c2)C(=O)N(CCC2=CCCCC2)C3=O)C1 (stereo not given) | 0%
CCCCC(=O)N(c1ccc(OC)cc1)C1C=CS(=O)(=O)C1 (stereo not given) | -1%
CCCCn1c(=S)[nH]c2ncccc2c1=O | 1%
O=S1(=O)CC(NCc2ccccc2)C(Nc2ccc(Cl)cc2)C1 (stereo not given) | -8%
CCCCCCn1c(CN2CCCCC2)nc2c1c(=O)n(C)c(=O)n2C | -6%
COc1ccccc1C(=O)N1CCN=C1SCc1cccnc1 | 2%
Cc1ccc(S(=O)(=O)N2C3C=CC(C3)C2C(=O)O)cc1 (stereo not given) | 5%
COc1cccc(N(C(=O)c2ccn[nH]2)C2(C(=O)Nc3c(C)cccc3C)CCCCC2)c1 | 3%
CCOC(=O)C1CCN(C(=O)C2CCN(S(=O)(=O)N3CCCC3)CC2)CC1 | 6%
COc1ccc(-c2nc(CS(=O)CC(=O)NCc3cccnc3)c(C)o2)cc1OC (stereo not given) | 3%
Cc1noc(C)c1S(=O)(=O)N1CCCC(C(=O)Nc2nccs2)C1 (stereo not given) | 0%
CCN(CC)S(=O)(=O)N1CCC(C(=O)NC(C)CCc2ccccc2)CC1 (stereo not given) | 3%
COc1cccc(-n2c(Cc3cc(=O)[nH]c(=O)[nH]3)nnc2SCC(=O)Nc2ccccc2)c1 | 5%
Cc1cccc(N2C(=O)SC(N(CC(=O)O)c3cccc(C)c3)C2=O)c1 (stereo not given) | 7%
CCN(Cc1ccccc1)C(=O)CSc1nc(C)cc2c1C(=O)OC2 | -9%

SMILES | activation
CCOc1ccc(CNC(=O)C2CCC(=O)N2C2CCCC2)cc1OC (stereo not given) | -7%
O=C(CN1CCN(S(=O)(=O)c2ccc(F)cc2)CC1)Nc1ccccc1F | -1%
COc1ccc(OC)c(N=Cc2c(O)[nH]c3ccccc23)c1 | 8%
O=C1c2cccnc2C(=O)N1Cc1cccs1 | 0%
COc1ccccc1CNC(=O)CCn1c(=O)sc2ccccc21 | 5%
CSCCC(NC(=O)C1CCC(C)CC1)C(=O)NCc1ccco1 (stereo not given) | 3%
CC(=O)c1c(C)c[nH]c1C | 3%
CCOC(=O)c1cnc(-n2nc(C)cc2C)nc1Nc1cccc(C(C)=O)c1 | 0%
CCOc1cc(/C=N/n2cnnc2)c(Br)cc1O | 9%
CC1CN(C(=O)c2ccc3c(c2)OCO3)OC(c2ccccc2)O1 (stereo not given) | 4%
CCOC(=O)N1CCN(C(=O)c2n[nH]c(=O)c3ccccc23)CC1 | -9%
CCOC(=O)N1CCN(S(=O)(=O)c2cc3c(cc2C)NC(=O)CO3)CC1 | -8%
Cc1oc(-c2ccccc2F)nc1CS(=O)(=O)CC(=O)NCCCN(C)C1CCCCC1 | -7%
O=C(NCc1cccnc1)c1ccc(CS(=O)(=O)c2ccc(Br)cc2)o1 | 3%
CCOC(=O)c1ccc(-n2c(C)nc3c(cnn3-c3ccccc3C)c2=O)cc1 | -2.3%
CCOc1cc2[nH]c(=O)n(CCC(=O)NCc3ccc(OC)cc3)c(=O)c2cc1OCC | 1%
COc1ccccc1NC(=O)CN1CCN(S(=O)(=O)c2ccc(Br)cc2)CC1 | 1%
O=C(O)CCC(=O)Nc1ccc(N2CCOCC2)cc1 | 2%
S=C1SCN(CCN2CCOCC2)CN1Cc1ccccc1 | -3%
Cc1ccc(S(=O)(=O)NCCN2CCOCC2)cc1C | -2%
CN1CCCc2cc(C#N)c(=O)[nH]c21 | -3%
CCN1CCN(c2ncnc3c2oc2nc(C)c4c(c23)CC(C)(C)OC4)CC1 | 9%
CCOc1ccc(NC(=O)CC2NCCNC2=O)cc1 (stereo not given) | 0.7%
O=C(CN1CCOCC1)N1CCCc2c1c(=O)oc1ccc(OCc3ccccc3)cc21 | -5%
Cc1ccc2nc3n(c(=O)c2c1)CCC3 | 5%
